According to ChEMBL document CHEMBL1201862, “PubChem BioAssay data set” (2004):
Hit rate of the full screen: of about 400,000 compounds, about 2,100 (0.53%) were called active. About 14% were inconclusive and are not listed. How the calls were made is not given here. The list comes from a sample in which actives are over-represented; it also holds similar structures and randomly drawn compounds.

target: Ataxin-2 (Homo sapiens) (UniProt Q99700); test: qHTS for Inhibitors of ATXN expression.; format: functional
Sequence (Q99700 whole entry): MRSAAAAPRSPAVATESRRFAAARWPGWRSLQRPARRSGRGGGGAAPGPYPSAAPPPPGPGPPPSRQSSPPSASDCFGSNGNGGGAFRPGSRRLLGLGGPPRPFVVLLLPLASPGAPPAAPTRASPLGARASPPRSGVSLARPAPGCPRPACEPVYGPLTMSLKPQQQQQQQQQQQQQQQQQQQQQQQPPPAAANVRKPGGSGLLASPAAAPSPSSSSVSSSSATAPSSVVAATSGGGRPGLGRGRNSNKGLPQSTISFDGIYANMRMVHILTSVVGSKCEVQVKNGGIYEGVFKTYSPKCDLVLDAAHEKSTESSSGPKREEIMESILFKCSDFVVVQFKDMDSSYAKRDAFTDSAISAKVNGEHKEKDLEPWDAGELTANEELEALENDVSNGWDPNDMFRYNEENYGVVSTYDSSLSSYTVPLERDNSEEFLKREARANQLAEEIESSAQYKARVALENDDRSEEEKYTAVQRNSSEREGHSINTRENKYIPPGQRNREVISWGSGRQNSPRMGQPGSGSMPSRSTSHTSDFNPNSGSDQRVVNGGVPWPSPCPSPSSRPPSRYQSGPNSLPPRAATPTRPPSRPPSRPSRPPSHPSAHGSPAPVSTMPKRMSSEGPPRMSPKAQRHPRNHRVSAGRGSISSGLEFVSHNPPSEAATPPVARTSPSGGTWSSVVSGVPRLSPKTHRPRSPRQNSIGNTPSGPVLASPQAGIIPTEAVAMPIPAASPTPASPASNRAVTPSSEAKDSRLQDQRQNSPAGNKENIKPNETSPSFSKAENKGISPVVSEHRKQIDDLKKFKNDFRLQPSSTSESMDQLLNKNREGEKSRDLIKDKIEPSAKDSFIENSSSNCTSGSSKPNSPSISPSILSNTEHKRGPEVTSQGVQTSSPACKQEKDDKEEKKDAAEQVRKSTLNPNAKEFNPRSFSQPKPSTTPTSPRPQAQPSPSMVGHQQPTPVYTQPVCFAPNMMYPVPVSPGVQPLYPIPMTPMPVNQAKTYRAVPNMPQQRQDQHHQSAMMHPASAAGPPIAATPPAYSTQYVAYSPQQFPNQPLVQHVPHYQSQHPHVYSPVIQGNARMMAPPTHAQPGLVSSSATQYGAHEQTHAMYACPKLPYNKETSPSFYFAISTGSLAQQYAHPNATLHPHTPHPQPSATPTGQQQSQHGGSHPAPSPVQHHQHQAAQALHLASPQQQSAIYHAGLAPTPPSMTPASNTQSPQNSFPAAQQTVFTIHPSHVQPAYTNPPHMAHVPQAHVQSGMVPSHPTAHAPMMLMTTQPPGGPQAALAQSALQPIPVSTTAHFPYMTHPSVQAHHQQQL

Structure (SMILES)	Potency
CCCCCn1nc(-c2ccccc2)c2nc3ccccc3nc21	inactive
O=S(=O)([N-]c1nc2ccccc2nc1-[n+]1ccn(Cc2ccccc2)c1)c1ccc(Br)cc1	inactive
N#Cc1ccc(C(=O)CSc2nnc(O)n2-c2cccnc2)cc1	inactive
CCCCCCN1C[C@@H](n2cc(COC(=O)c3ccccc3)nn2)[C@H](O)C[C@@H]1c1ccc(C)cc1	22.4 µM (active)
CC(=O)n1c(/C=N/c2ccccc2)c(O)c2ccccc21	inactive
Cc1ccc2sc(N(CCCN(C)C)C(=O)c3ccc(S(=O)(=O)N(C)C4CCCCC4)cc3)nc2c1C	25.1 µM (active)
O=C(CSc1nc(C2CCCCC2)nc2ccccc12)NCc1ccc2c(c1)OCO2	inactive
CC(NC(=O)C12CC3CC(CC(C3)C1)C2)C(=O)N/N=C/C1=C(N2CCOCC2)C(=C\c2ccccc2)/CC1 (configuration not stated)	inactive
COc1ccc(CCNC(=O)CSc2cn(CCNC(=O)c3cccc(C(F)(F)F)c3)c3ccccc23)cc1OC	22.4 µM (active)
O=C(CNC(=O)OCc1ccccc1)Oc1cc2oc(=O)cc(-c3ccccc3)c2cc1Cl	inactive
COc1ccc(CN2COc3ccc4c(-c5ccccc5)cc(=O)oc4c3C2)cc1OC	inactive
Cc1cccn2c(=O)c3cc(C(=O)NCc4ccccc4)c(=N)n(CCCN4CCOCC4)c3nc12	inactive
COc1ccc(CCNC(=O)c2c(C)nn(-c3ccc(F)cc3)c2-n2cccc2)c(OC)c1OC	35.5 µM (active)
CCCn1c(=O)c(C(=O)Nc2ncccc2O)c(O)c2ccccc21	inactive
CC(C)(C)C(=O)Nc1ccc(C(=O)Nc2cccc(Oc3ccc(C(=O)O)c(C(=O)O)c3)c2)cc1	inactive
Cc1ccc(C(=O)OCC(=O)NCCc2ccc(F)cc2)cc1S(=O)(=O)N1CCOCC1	inactive
CC(=O)NC(=Nc1ccc(C)cc1Cl)Nc1nc(C)cc(C)n1	inactive
Cc1ccc(C2OC34CCCCCC3C(C#N)(C(=N)O4)C2(C#N)C#N)cc1 (configuration not stated)	inactive
O=C(O)c1ccc(Nc2c3ccccc3nc3ccccc23)cc1	inactive
CCn1cnc2c1c(=O)n(CC(=O)NN)c(=O)n2Cc1ccccc1	inactive
O=C(Nc1ccccc1)Nc1cccc2nsnc12	inactive
NC(=O)c1sc2nc(-c3ccccc3)ccc2c1N	inactive
CCc1c(C2(O)CCCCC2)[nH]c2ccc(C(F)(F)F)cc12	25.1 µM (active)
Cc1ccccc1N1CCN(C2CCCN(C(=O)CSc3ccccn3)C2)CC1 (configuration not stated)	inactive
O=C(NNC(=O)c1cc(-c2ccc(Br)cc2)nc2ccccc12)c1csc(N2CCOCC2)n1	inactive

Structure (SMILES)	Potency
N#C/C(=C(/O)CCCl)c1ccccn1	inactive
COCCCn1c(=N)c(C(=O)NC2CCCC2)cc2c(=O)n3ccccc3nc21	inactive
O=C(N/N=C/c1c(O)ccc2ccccc12)c1ccc(Br)o1	inactive
COc1ccc(-c2nc3cnccn3c2NCc2ccccc2)cc1SC1CCCCC1	inactive
COc1ccc(CN([C@H](CO)CC(C)C)S(=O)(=O)N(Cc2ccccc2)[C@H](CO)CC(C)C)cc1	39.8 µM (active)
COc1cc(/C=C2/SC(=S)N(c3c(C)n(C)n(-c4ccccc4)c3=O)C2=O)ccc1O	31.6 µM (active)
Cc1cc(NS(=O)(=O)c2ccc(NC(=O)c3cc4cc(Br)ccc4oc3=O)cc2)no1	inactive
COCCn1c(SC2CCCCC2=O)nnc1-c1ccncc1 (configuration not stated)	inactive
COc1cc(C(Nc2ccccn2)c2ccc3ccc(C)nc3c2O)cc(OC)c1O (configuration not stated)	39.8 µM (active)
COCCN1C=C(C(=O)OC)C(c2ccccc2Cl)C(C(=O)OC)=C1	inactive
Cc1cc(C)c(S(=O)(=O)Nc2cccc(C(=O)O)c2)cc1S(=O)(=O)Nc1cccc(C(=O)O)c1	inactive
COCCCn1c(=N)c(C(=O)NC2CCCC2)cc2c(=O)n3cccc(C)c3nc21	inactive
COc1ccc(NC(=O)c2ccc(S(=O)(=O)C(F)F)cc2)c(OC)c1	inactive
COc1ccccc1OCc1nnc(SCC(=O)N2CCCCC2)o1	inactive
COc1ccc(-c2cc(-c3cccs3)nc3sc(C#N)c(N)c23)cc1	inactive
O=C(/C=C/Nc1ccc(S(=O)(=O)Nc2ncccn2)cc1)c1ccc(Cl)c(Cl)c1	inactive
CN(/N=C/c1ccc2c(c1)OCO2)c1nc(N2CCOCC2)nc(N2CCOCC2)n1	inactive
C=C(C)CN=C(S)NN=C1c2ccccc2-c2ccccc21	inactive
CCOC(=O)Cc1csc(NC(=O)CN2CCN(c3ccccc3)CC2)n1	inactive
CCCN1C(=O)c2cccc3c(N4CCCCC4)ccc(c23)C1=O	inactive
NC(=S)c1cc2cc(Cl)ccc2oc1=O	inactive
COc1ccc(NC(=O)CSc2nnc3n2CCCCC3)cc1S(=O)(=O)N1CCOCC1	inactive
Nc1cccc2nc3ccccc3cc12	inactive
CC(C)CC1C(=O)N(Cc2cn(Cc3ccco3)nn2)CCS(=O)(=O)N1Cc1ccc(-c2ccc(F)nc2)cc1 (configuration not stated)	25.1 µM (active)
CC1CCN(C(=O)c2ccc3c(c2)C(=O)c2ccccc2-3)CC1	inactive

Structure (SMILES)	Potency
COc1ccc(C)c2sc(N(CCCN(C)C)C(=O)c3ccc(S(=O)(=O)N4CCc5ccccc5C4)cc3)nc12	22.4 µM (active)
C/N=c1\scc(C)n1/N=C/c1cc(Br)c(O)c(Br)c1	inactive
CC1CCN(C(=O)CCC(=O)Nc2nnc(C(F)(F)F)s2)CC1	inactive
COc1ccc(-c2oc3ccccc3c(=O)c2OC(C)=O)cc1	inactive
Cc1ccc(S(=O)(=O)N2CCCc3cc(NS(=O)(=O)c4ccccc4)ccc32)cc1	39.8 µM (active)
C[C@H](NC(=O)c1[nH]cnc1C(=O)N[C@@H](Cc1ccccc1)C(=O)OC(C)(C)C)C(=O)OC(C)(C)C	39.8 µM (active)
CN1CCN(CCOCCOc2c(Cl)cc(Cl)cc2Cl)CC1	inactive
O=C(C1CC(=O)N(c2ccc3c(c2)OCCO3)C1)N1CCN(Cc2ccccc2)CC1 (configuration not stated)	inactive
COc1cc(CNCCCN2CCOCC2)cc(Br)c1OCc1ccc(Cl)cc1	33.6 µM (active)
CC(=O)Oc1ccc2c(c1)O/C(=C\c1ccncc1)C2=O	inactive
Cc1ccc(S(=O)(=O)N2CCN(C(=O)c3ccccn3)CC2)cc1	inactive
COc1ccccc1CN1CCc2c([nH]c3ccccc23)C1	inactive
O=C(CSc1nc(O)c2ccccc2n1)Nc1ccc(N2CCOCC2)c(Cl)c1	inactive
CC1=CC(C)(C)Nc2ccc(OC(=O)CN3C(=O)c4ccccc4C3=O)cc21	25.1 µM (active)
Cc1ccc(NC(=O)CSc2c3c(nc4ccccc24)CCCC3)cc1F	35.5 µM (active)
COc1cc2ccc(=O)oc2c(O[C@@H]2O[C@H](CO)[C@@H](O)[C@H](O)[C@H]2O)c1O	inactive
Cc1cc(-c2nc3cccnc3s2)ccc1NS(=O)(=O)c1cccs1	inactive
CC(=O)Nc1ccc(S(=O)(=O)[N-]c2nc3ccccc3nc2-[n+]2ccc(NC(=O)c3ccc(F)cc3)cc2)cc1	inactive
OC(CNCCc1ccc(C(F)(F)F)cc1)COc1ccc2ccccc2c1 (configuration not stated)	25.1 µM (active)
CC(=O)/N=c1\c(C#N)cc2c(=O)n3ccccc3nc2n1Cc1ccccc1	inactive
CC(C)(C)c1ccc(OCCCC(=O)Nc2cccc(S(=O)(=O)N3CCOCC3)c2)cc1	28.2 µM (active)
Cc1cc(Cl)ccc1OCC(=O)OCC(=O)Nc1cccnc1Cl	inactive
CCCN(CCC)CCNC(=O)CCC(=O)Nc1ccc2nc(N3CCOCC3)cc(C)c2c1	inactive
Cc1cccc(N(CC(O)Cn2c3ccccc3c3ccccc32)S(=O)(=O)c2ccc(F)cc2)c1 (configuration not stated)	15.8 µM (active)
COc1ccc(NC(=O)c2c(NCc3sccc3C)sc3c2CCCCC3)c(OC)c1	39.8 µM (active)

Structure (SMILES)	Potency
Cc1nn(-c2ccccc2)c(C)c1/C=N/NC(=O)CSc1nc2ccccc2c(=O)n1-c1ccc(Br)cc1	12.6 µM (active)
Cc1c(CC(=O)NCc2ccccc2Cl)c(=O)oc2cc(O)ccc12	inactive
Cc1cc2nc(/C=C/c3nc4cc(C)c(C)cc4[nH]3)[nH]c2cc1C	inactive
O=C1c2cccc3c([N+](=O)[O-])ccc(c23)C(=O)N1c1ccc(Cl)cn1	inactive
NC(=O)CC(NC(=O)Cc1ccc(Br)cc1)c1ccc(NC2CC3CCC2C3)c([N+](=O)[O-])c1 (configuration not stated)	25.1 µM (active)
Cc1ccc(NCC(=O)N/N=C/c2cccc(Br)c2)cc1	inactive
CC(C)Cn1c(N)c(C(=O)NCC2CCCO2)c2nc3ccccc3nc21 (configuration not stated)	inactive
O=C(N/C(=C/c1cccc(Br)c1)C(=O)N1CCOCC1)c1ccco1	inactive
O[C@H]1C[C@H](c2ccc(Cl)cc2)N(Cc2cccs2)C[C@@H]1n1cc(-c2ccc(F)cc2)nn1	25.1 µM (active)
COC(=O)c1ccc(C)c(NC(=O)CSc2nc3nc(O)cc(O)c3s2)c1	inactive
CN1CCN(C(=O)c2ccc(C(F)(F)F)cc2)CC1	inactive
O=C(c1cnc(Cl)c(Cl)c1)N1CCN(S(=O)(=O)c2ccc3ccccc3c2)CC1	31.6 µM (active)
COc1ccc(CN=C(Nc2ccccc2)SC2CC(=O)NC2=O)cc1 (configuration not stated)	inactive
COc1cccc(/C=C/c2ccc3cccc(O)c3n2)c1OC	inactive
Cc1cc(OCC(=O)OCC(=O)NC2CCCCCC2)ccc1Cl	inactive
CCC(C(=O)Nc1cc(OC)cc(OC)c1)n1nc(-c2ccc(C)c(C)c2)ccc1=O (configuration not stated)	25.1 µM (active)
CC(=O)Nc1cccc(-c2csc(Nc3cc(C)ccn3)n2)c1	25.1 µM (active)
COc1ccc(S(=O)(=O)N2CCN(Cc3cc(OC)c(OC)cc3OC)CC2)cc1	inactive
CCOC(=O)C1CCN(C(=O)c2cc3c(=O)n4ccccc4nc3n2C)CC1	inactive
COc1ccc(C2NS(=O)(=O)N=C2N)cc1 (configuration not stated)	inactive
COc1ccc(-c2cn3nc(SCC(=O)NCC4CCCO4)ccc3n2)cc1 (configuration not stated)	inactive
OCCn1ccc(-c2ccccc2OCc2ccc(F)cc2)n1	inactive
